Test results taken from PubChem BioAssay (Tox21).
Results filed as inconclusive are left out. Entries that show only a call come without a potency. Active and inactive are the calls of the source. Unless noted, the call rests on the fitted dose curve; in most records, active means well fitted curve in the direction sought with a large enough effect in the repeat runs; inconclusive means weak or mixed curves; inactive means no such curve, though single readings can be large; an effect the other way counts as inactive or inconclusive.

Columns and labels:
[1] = target: Peroxisome proliferator-activated receptor delta (Homo sapiens) (UniProt Q03181); test: qHTS assay to identify small molecule agonists of the peroxisome proliferator-activated receptor delta (PPARd) signaling pathway (AID 743212; calls by dose curve)
How it was run: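 Beta-lactamase reporter read by fluorescence (LiveBLAzer B/G FRET, 2 h, room temperature). Test agents, in DMSO, incubated at 37 C with PPARd-bla HEK293H cells.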

[2] = qHTS assay to identify small molecule agonists of the farnesoid-X-receptor (FXR) signaling pathway - cell viability counter screen (AID 743218); further: nearly all actives have a fitted effect of over 45% in size
How it was run: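 Luminescence from CellTiter-Glo, read after 30 min at RT, reports viability of GeneBLAzer FXR-UAS-bla HEK 293T cells treated 16 h with compounds in the wells used for the beta-lactamase reporter.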

[3] = target: Bile acid receptor (Homo sapiens) (UniProt Q96RI1); test: qHTS assay to identify small molecule agonists of the farnesoid-X-receptor (FXR) signaling pathway (AID 743220; active means well fitted activation curve with a large enough effect in the signal ratio in the repeat runs, not every such curve was filed as active; the % refers to the signal ratio)
How it was run: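 FXR-UAS-bla HEK 293T cells carrying a UAS-driven beta-lactamase reporter were plated for 5 h at 37C/5% CO2, then exposed to DMSO-dissolved Tox21 10K compounds for 16 h at 37C. A LiveBLAzer B/G FRET substrate was loaded for 2 h at room temperature before fluorescence reading.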

[4] = qHTS assay to identify small molecule antagonists of the farnesoid-X-receptor (FXR) signaling pathway - cell viability counter screen (AID 743221; active means well fitted cell-killing curve with a large enough effect in the repeat runs, not every such curve was filed as active; further: nearly all actives have a fitted effect of over 50% in size)
How it was run: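 Luminescence from CellTiter-Glo measures cytotoxicity in GeneBLAzer FXR-UAS-bla HEK 293T cells. Cells were exposed to compounds with 50 uM chenodeoxycholic acid (final) for 16 h at 37 C, in wells also used for the reporter readout.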

[5] = qHTS assay to identify small molecule agonists of the vitamin D receptor (VDR) signaling pathway - cell viability counter screen (AID 743224); further: series mostly up to about 63 µM; nearly all actives have a fitted effect of over 50% in size
How it was run: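 Cytotoxicity counter screen: VDR-bla cells, 16 h compound exposure at 37C, 5% CO2; CellTiter-Glo luminescence, 30 min RT, same wells as bla read.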

[6] = qHTS assay to identify small molecule antagonists of the vitamin D receptor (VDR) signaling pathway - cell viability counter screen (AID 743225); further: nearly all actives have a fitted effect of over 50% in size
How it was run: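 Read-out: CellTiter-Glo luminescence measured 30 min after reagent addition at room temperature. Cells were VDR-bla HEK 293T exposed 16 h at 37C, 5% CO2, to compound with 3 nM final calcitriol agonist.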

[7] = qHTS assay to identify small molecule agonists of the NFkB signaling pathway - cell viability counter screen (AID 1159515; calls by dose curve; further: series mostly up to about 61 µM; nearly all actives have a fitted effect of over 55% in size)
How it was run: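 ME-180 NFkB-bla cells, 2,000/well; overnight attach; compound 5 hr, 37 C/5% CO2; LiveBLAzer substrate 1.5 hr RT; then CellTiter-Glo in same wells, 30 min RT, luminescence read.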

[8] = qHTS assay to identify small molecule agonists of the endoplasmic reticulum stress response signaling pathway (AID 1159516; active means well fitted activation curve with a large enough effect in the signal ratio in the repeat runs, not every such curve was filed as active; the % refers to the signal ratio)
How it was run: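 HeLa ESRE-bla reporter line; cpd 5 h, 37 C/5% CO2; LiveBLAzer B/G FRET substrate 2 h RT; ex 405, em 460/530 nm.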

[9] = qHTS assay to identify small molecule antagonists of the retinoid-related orphan receptor gamma (ROR-gamma) signaling pathway - cell viability counter screen (AID 1159520); further: nearly all actives have a fitted effect of over 50% in size
How it was run: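 Tet-on ROR gamma CHO cells (1,000/well) were plated 4 hr, given compounds in DMSO for 2 hr at 37 C, then induced with 1 uM final doxycycline for 16 hr. Viability was read as ATP by CellTiter-Glo luminescence after 30 min.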

[10] = target: Nuclear receptor ROR-gamma (Homo sapiens) (UniProt P51449); test: qHTS assay to identify small molecule antagonists of the retinoid-related orphan receptor gamma (ROR-gamma) signaling pathway (AID 1159521; further: nearly all actives have a fitted effect of over 50% in size; further: potency means the concentration at half of the fitted maximal effect)
How it was run: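 CHO Tet-on RORγ, RORE-luc reporter. Cpd 2 h pre-incubation, then dox hyclate 1 uM final, 16 h, 37 C/5% CO2. ONE-Glo luminescence; decrease = antagonist.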

[11] = qHTS assay to identify small molecule agonists of the AP-1 signaling pathway - cell viability counter screen (AID 1159525; calls by dose curve; further: nearly all actives have a fitted effect of over 55% in size)
How it was run: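 Each titration point was normalised to DMSO and tetra n-octyl ammonium bromide controls. The read was Cell Titer Glo luminescence after 30 min at RT, following 5 h compound exposure of ME-180 AP-1-bla cells at 37 °C.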

[12] = qHTS assay to identify small molecule agonists of the AP-1 signaling pathway (AID 1159526; calls by dose curve)
[13] = target: Retinoic acid receptor RXR-alpha (Homo sapiens) (UniProt P19793); test: qHTS assay to identify small molecule agonists of the RXR signaling pathway (AID 1159527; calls by dose curve; further: nearly all actives have a fitted effect of over 35% in size)
How it was run: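 Read-out: beta-lactamase FRET ratio (405 nm excitation, 460 and 530 nm emission) after 2 hr substrate loading at room temperature. Cells were RXR-alpha-UAS-bla HEK 293T treated with compounds for 16 hr in 2% charcoal-stripped FBS medium.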

[14] = qHTS assay to identify small molecule agonists of the RXR signaling pathway - cell viability counter screen (AID 1159529)
How it was run: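 HEK 293T RXRa-bla cells, 2% CS-FBS; 5 h settle; cpd 16 h 37 C, 5% CO2; CellTiter-Glo 30 min RT, luminescence. Tetraoctyl ammonium bromide as positive control.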

[15] = target: Bile acid receptor (Homo sapiens) (UniProt Q96RI1); test: qHTS assay to identify small molecule antagonists of the farnesoid-X-receptor (FXR) signaling pathway (AID 743217; active means well fitted inhibition curve with a large enough effect in the signal ratio in the repeat runs, not every such curve was filed as active; the % refers to the signal ratio)
How it was run: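 Read-out: beta-lactamase FRET fluorescence (LiveBLAzer B/G substrate, 2 h, room temperature) in GeneBLAzer FXR-UAS-bla HEK 293T cells. Compounds were co-dosed with 50 uM chenodeoxycholic acid (final) and incubated 16 h at 37 °C.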

[16] = target: Vitamin D3 receptor (Homo sapiens) (UniProt P11473); test: qHTS assay to identify small molecule agonists of the vitamin D receptor (VDR) signaling pathway (AID 743222; calls by dose curve)
How it was run: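 Beta-lactamase reporter readout (LiveBLAzer B/G FRET, 2 h RT) in VDR-bla cells after 16 h compound treatment at 37C, 5% CO2; cells pre-incubated 4 h before pin transfer of DMSO solutions.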

[17] = target: Vitamin D3 receptor (Homo sapiens) (UniProt P11473); test: qHTS assay to identify small molecule antagonists of the vitamin D receptor (VDR) signaling pathway (AID 743223; active means well fitted inhibition curve with a large enough effect in the signal ratio in the repeat runs, not every such curve was filed as active; the % refers to the signal ratio)
How it was run: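 Antagonist mode uses 1alpha,25-dihydroxyvitamin D3 at 3 nM final as stimulus. VDR-bla cells receive compounds in DMSO, incubate 16 h at 37C, then a beta-lactamase FRET substrate for 2 h at room temperature before fluorescence measurement.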

[18] = qHTS assay to identify small molecule antagonists of the peroxisome proliferator-activated receptor delta (PPARd) signaling pathway - cell viability counter screen (AID 743213); further: nearly all actives have a fitted effect of over 50% in size
How it was run: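 Agonist-stimulated (L165041, 300 nM final) HEK293H PPARd UAS-bla cells are exposed to compounds for 17 h at 37 C, and ATP-based luminescence (CellTiter-Glo) from the same wells reports cytotoxicity.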

[19] = target: Peroxisome proliferator-activated receptor delta (Homo sapiens) (UniProt Q03181); test: qHTS assay to identify small molecule antagonists of the peroxisome proliferator-activated receptor delta (PPARd) signaling pathway (AID 743215; active means well fitted inhibition curve with a large enough effect in the signal ratio in the repeat runs, not every such curve was filed as active; the % refers to the signal ratio; further: series mostly up to about 62 µM)
How it was run: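 HEK293H GeneBLAzer PPARd UAS-bla reporter cells; cpd + L165041 300 nM final, 17 h 37 C; LiveBLAzer B/G FRET substrate 2 h RT; fluorescence intensity read-out. Antagonist mode.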

Bile acid receptor (Homo sapiens), sequence (Q96RI1 whole entry, looked up): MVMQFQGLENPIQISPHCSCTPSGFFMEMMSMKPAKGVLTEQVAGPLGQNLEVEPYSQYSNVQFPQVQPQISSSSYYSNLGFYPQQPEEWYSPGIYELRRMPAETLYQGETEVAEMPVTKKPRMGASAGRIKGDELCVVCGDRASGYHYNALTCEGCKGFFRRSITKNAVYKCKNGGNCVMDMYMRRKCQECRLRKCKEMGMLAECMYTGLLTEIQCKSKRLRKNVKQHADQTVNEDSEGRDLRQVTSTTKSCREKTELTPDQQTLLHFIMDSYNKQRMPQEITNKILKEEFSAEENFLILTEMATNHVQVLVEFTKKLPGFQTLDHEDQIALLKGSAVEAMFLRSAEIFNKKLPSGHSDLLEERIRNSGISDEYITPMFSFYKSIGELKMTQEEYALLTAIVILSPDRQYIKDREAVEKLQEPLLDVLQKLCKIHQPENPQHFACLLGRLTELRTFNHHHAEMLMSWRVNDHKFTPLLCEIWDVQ
Retinoic acid receptor RXR-alpha (Homo sapiens), sequence (P19793 whole entry, looked up): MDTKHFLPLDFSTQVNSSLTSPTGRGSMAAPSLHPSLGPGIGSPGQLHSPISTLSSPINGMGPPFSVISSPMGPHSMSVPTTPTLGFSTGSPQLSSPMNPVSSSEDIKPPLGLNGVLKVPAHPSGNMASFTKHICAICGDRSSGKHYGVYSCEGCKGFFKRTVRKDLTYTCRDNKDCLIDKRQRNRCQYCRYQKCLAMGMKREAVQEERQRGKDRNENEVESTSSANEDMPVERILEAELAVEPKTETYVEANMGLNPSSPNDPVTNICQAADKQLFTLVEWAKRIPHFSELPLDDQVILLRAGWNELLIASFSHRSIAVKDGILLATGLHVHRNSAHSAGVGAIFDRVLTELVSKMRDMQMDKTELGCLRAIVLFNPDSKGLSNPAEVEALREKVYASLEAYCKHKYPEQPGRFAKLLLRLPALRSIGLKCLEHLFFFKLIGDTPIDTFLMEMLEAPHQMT
Vitamin D3 receptor (Homo sapiens), sequence (P11473 whole entry, looked up): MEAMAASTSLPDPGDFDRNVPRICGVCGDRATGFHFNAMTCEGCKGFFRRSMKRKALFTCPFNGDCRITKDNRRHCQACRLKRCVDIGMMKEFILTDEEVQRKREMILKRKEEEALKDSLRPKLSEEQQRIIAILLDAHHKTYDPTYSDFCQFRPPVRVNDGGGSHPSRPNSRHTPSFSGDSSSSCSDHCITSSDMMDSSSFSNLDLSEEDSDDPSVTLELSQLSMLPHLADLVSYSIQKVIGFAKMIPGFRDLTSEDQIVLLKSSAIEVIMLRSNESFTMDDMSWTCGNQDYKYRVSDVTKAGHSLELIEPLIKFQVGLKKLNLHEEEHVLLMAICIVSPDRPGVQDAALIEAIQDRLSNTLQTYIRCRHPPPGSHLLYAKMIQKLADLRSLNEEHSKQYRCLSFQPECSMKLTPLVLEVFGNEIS
Peroxisome proliferator-activated receptor delta (Homo sapiens), sequence (Q03181 whole entry, looked up): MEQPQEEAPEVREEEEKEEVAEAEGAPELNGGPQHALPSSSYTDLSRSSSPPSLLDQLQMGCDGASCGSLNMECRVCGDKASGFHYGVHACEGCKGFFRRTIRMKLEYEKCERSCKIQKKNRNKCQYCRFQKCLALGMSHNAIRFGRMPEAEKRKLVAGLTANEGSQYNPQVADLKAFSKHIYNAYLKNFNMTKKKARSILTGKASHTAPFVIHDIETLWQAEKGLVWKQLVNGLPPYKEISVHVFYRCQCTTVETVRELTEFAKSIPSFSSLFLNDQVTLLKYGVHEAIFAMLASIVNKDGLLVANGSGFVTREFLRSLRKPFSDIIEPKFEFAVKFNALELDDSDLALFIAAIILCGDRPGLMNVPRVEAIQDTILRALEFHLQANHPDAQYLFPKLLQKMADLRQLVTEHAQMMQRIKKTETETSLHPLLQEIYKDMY

SMILES	outcome [1]	outcome [2]	outcome [3]	outcome [4]	outcome [5]	outcome [6]	outcome [7]	outcome [8]	outcome [9]	Potency [10]	outcome [11]	outcome [12]	Potency [13]	Potency [14]	outcome [15]	outcome [16]	outcome [17]	outcome [18]	outcome [19]
CCCCCCCCCCCCSC	inactive	inactive	inactive	inactive	inactive	inactive	inactive	inactive	inactive	inactive	inactive	inactive	inactive	inactive	–	–	–	–	–
c1ccc(CCc2ccccc2)cc1	inactive	inactive	inactive	inactive	inactive	inactive	inactive	inactive	inactive	inactive	inactive	inactive	inactive	inactive	inactive	inactive	inactive	–	–
CCCCCCCCN1CCCC1=O	–	inactive	inactive	inactive	inactive	inactive	inactive	inactive	–	inactive	inactive	inactive	inactive	inactive	inactive	inactive	–	inactive	–
CC(=O)N1C[C@H](O)C[C@H]1C(=O)O	inactive	–	inactive	inactive	inactive	inactive	inactive	inactive	–	inactive	inactive	inactive	inactive	–	inactive	inactive	inactive	inactive	–
O=C(O)CCSCCC(=O)O	inactive	inactive	–	inactive	inactive	inactive	inactive	inactive	inactive	inactive	inactive	inactive	–	inactive	–	–	–	inactive	inactive
O=[N+]([O-])c1cncn1CCN1CCOCC1	–	inactive	–	inactive	inactive	inactive	inactive	inactive	–	inactive	inactive	inactive	inactive	inactive	–	inactive	inactive	–	–
C[C@H]1C[C@H]2[C@@H]3CCC4=CC(=O)C=C[C@]4(C)[C@H]3C(=O)C[C@]2(C)[C@@]1(O)C(=O)CO	inactive	–	–	inactive	inactive	inactive	inactive	inactive	inactive	inactive	inactive	inactive	inactive	inactive	–	inactive	inactive	–	–
NC(=O)N[C@@H](CCC(=O)O)C(=O)O	inactive	inactive	inactive	inactive	inactive	inactive	inactive	inactive	inactive	inactive	inactive	inactive	–	inactive	inactive	inactive	inactive	inactive	–
CC(CO)(CO)[N+](=O)[O-]	inactive	–	inactive	inactive	inactive	inactive	inactive	inactive	inactive	inactive	inactive	inactive	inactive	inactive	inactive	inactive	–	–	–
CN(C)[C@@H]1C(=O)C(C(=O)NCN2CCCC2)=C(O)[C@@]2(O)C(=O)C3=C(O)c4c(O)cccc4[C@@](C)(O)C3C[C@@H]12 (some centres not stated)	–	inactive	–	inactive	inactive	inactive	inactive	inactive	inactive	inactive	inactive	inactive	inactive	inactive	–	inactive	–	inactive	–
NCCCC[C@H](N[C@@H](CCc1ccccc1)C(=O)O)C(=O)N1CCC[C@H]1C(=O)O	–	inactive	inactive	inactive	inactive	inactive	inactive	inactive	–	inactive	inactive	inactive	–	inactive	inactive	–	–	inactive	–
CCC1C(=O)OCC1Cc1cncn1C (configuration not stated)	–	inactive	–	inactive	inactive	inactive	inactive	inactive	inactive	inactive	inactive	inactive	inactive	inactive	–	inactive	inactive	inactive	inactive
O=C(O)c1cc(C(=O)O)cc(C(=O)O)c1	inactive	inactive	–	inactive	–	inactive	inactive	inactive	inactive	inactive	inactive	inactive	–	inactive	–	inactive	inactive	inactive	inactive
Nc1ccn([C@@H]2O[C@H](CO)[C@@H](O)C2(F)F)c(=O)n1	inactive	inactive	inactive	inactive	inactive	inactive	inactive	inactive	inactive	237 nM (active)	inactive	inactive	inactive	inactive	–	inactive	inactive	inactive	–
CCCCS(=O)(=O)N[C@@H](Cc1ccc(OCCCCC2CCNCC2)cc1)C(=O)O	inactive	–	–	inactive	inactive	inactive	inactive	inactive	–	inactive	inactive	inactive	inactive	inactive	–	–	–	inactive	–
CCCCCC(C)N (configuration not stated)	inactive	inactive	–	inactive	inactive	inactive	inactive	inactive	inactive	inactive	inactive	inactive	inactive	inactive	–	–	–	inactive	inactive
CCCO[Si](OCCC)(OCCC)OCCC	inactive	inactive	–	inactive	inactive	inactive	inactive	inactive	–	inactive	inactive	inactive	inactive	inactive	–	inactive	inactive	–	–
CC[N+](C)(CC)CCOC(=O)C1c2ccccc2Oc2ccccc21	inactive	–	–	inactive	inactive	inactive	inactive	inactive	inactive	inactive	inactive	inactive	–	inactive	–	inactive	inactive	–	inactive
FB(F)F	inactive	inactive	inactive	inactive	inactive	inactive	inactive	inactive	inactive	inactive	inactive	inactive	inactive	inactive	inactive	inactive	inactive	inactive	–
